Screens as filed in PubChem BioAssay.
Hits are enriched below; roughly 2.8% of the tested compounds scored in any of these assays.
Shn3 inh set2 – Schnurri-3 reporter inhibition in Clone20 osteoblasts | Clone20 osteoblast Shn3 3'UTR firefly luciferase, 24 h | inhibition, % at 12.5 µM | 0.52% of 360,000 active | AID 588674;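 active means mean inhibition of at least 75% with every replicate also reaching 75%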
PAX8 inh HTS – inhibitors of PAX8 transcriptional activity in RMG-I cells; RMG-I TPO-luciferase reporter, SteadyGlo, 24 h; inhibition, % at 12.6 µM; 1.2% of 360,000 active; AID 652154;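 active means mean replicate inhibition at least 60% with every replicate also reaching 60%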;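 further: luciferase light reporting Pax8 driven TPO promoter activity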
EBV LMP1 NFkB – Epstein-Barr LMP1 NF-kappaB reporter inhibition | LMP1-induced NF-kappaB luciferase reporter cells, luminescence | inhibition, % at 12.5 µM | 0.69% of 350,000 active; in the data active means inhibition above about 41%
Env fusion inh – HIV envelope-mediated fusion inhibition; HeLa-JRFL Env/CEM21 cell fusion, luciferase; inhibition, % at 12.3 µM; 1.1% of 360,000 active; AID 651610;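 active means mean replicate inhibition score of at least 50 and every replicate individually at or above 50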
NSD2 HMT inh – blocks human histone methyltransferase NSD2. 0.54% of 310,000 active. NSD2 peptide methylation, AlphaScreen, 120 min. inhibition, % at 12.5 µM. AID 743445; in the data active means inhibition above about 50%
N-glyco inh – N-linked glycosylation inhibition; D54 ERlucT glycosylation luciferase reporter, 24 h; percent of 100 nM tunicamycin response; reporter increase, % at 12.5 µM; 0.23% of 360,000 active;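 active means mean luciferase reporter signal, scaled so untreated is 0 and the glycosylation-blocking control 100, at or above a set limit in every replicate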;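 further: luciferase carries N-glycosylation sites so blocking glycosylation raises the light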
Hits are given with their value; n = inactive; x = no result shown.

SMILES	Shn3 inh set2	PAX8 inh HTS	EBV LMP1 NFkB	Env fusion inh	NSD2 HMT inh	N-glyco inh
CN(C)CC(C)(C)CNS(=O)(=O)c1ccc(OC(F)(F)F)cc1	n	n	46.6	n	x	n
Cc1c(CCO)c(=O)n2n1CCCC2	n	n	52	n	n	n
C[C@@H]1CCCCO[C@@H](CN(C)Cc2ccncc2)[C@H](C)CN([C@@H](C)CO)C(=O)c2cc(NC(=O)Nc3ccc(C(F)(F)F)cc3)ccc2O1	x	93.4	x	n	x	x
Nc1scc2c(C(=O)N/N=C/c3ccc(Cl)cc3)nn(-c3ccccc3)c(=O)c12	n	x	n	n	73	n
C/C=C/c1ccc2c(c1)O[C@@H](CN(C)C(=O)Cc1ccccc1)[C@@H](C)CN([C@@H](C)CO)S2(=O)=O	x	x	x	n	x	x
COc1cc(OC)c(OC)cc1/C=C/c1cc(C(=O)O)c2ccccc2n1	n	n	n	n	n	n
Cc1cccc(CSc2cccc3cccnc23)c1	96.4	x	n	n	n	n
CCCc1cc(=O)oc2cc(C)cc(OCC(=O)Nc3ccccn3)c12	n	n	n	n	n	n
Oc1ccc(C[C@H]2CN([C@@H](Cc3ccccc3)CN3CCCC3CN3C(=S)NC[C@@H]3Cc3ccccc3)C(=S)N2CC2CCCCC2)cc1 (stereo not given in full)	x	n	x	n	x	x
CCN(C[C@H]1N[C@@](CC)(C(=O)OC)[C@H]2C(=O)N(Cc3ccccc3)C(=O)[C@@H]12)C(=O)c1ccc(F)cc1	n	n	n	56	x	n
CCCCN(C)C(=O)C(Cc1ccccc1)NS(=O)(=O)c1ccc2c(c1)CCC(=O)N2 (stereo not given)	n	n	n	67	x	n
CCN(CC)CCCOc1nc(C)nc2c1oc1ccccc12	n	n	n	n	65	n
O=C(NCCC1=CCCCC1)c1ccc(F)c(S(=O)(=O)N2CCOCC2)c1	n	x	n	x	n	n
CCN1C(=O)S/C(=C/c2ccc(Sc3nc4ccccc4[nH]3)o2)C1=O	n	n	n	62	n	n
CCN(C[C@H]1N[C@@](C)(C(=O)OC)[C@H]2C(=O)N(Cc3ccccc3)C(=O)[C@@H]12)C(=O)Nc1ccccc1	n	n	n	127	x	n
C[C@H](O)C#Cc1cnc2c(c1)C(=O)N([C@@H](C)CO)C[C@@H](C)[C@H](CN(C)C(=O)CN1CCOCC1)O2	x	n	x	n	x	x
Cc1ccc(-c2ccc(/C=C3\C(=O)ON=C3c3ccccc3)o2)c([N+](=O)[O-])c1	90.7	x	n	n	n	n
O=S(=O)(c1ccccc1F)N1CCCCN2[C@H](CO)[C@@H](c3ccc(-c4cncnc4)cc3)[C@H]2C1	x	n	x	x	x	x
NC(=O)C1CCN(C2=C(NS(=O)(=O)c3ccccc3)C(=O)c3ccccc3C2=O)CC1	n	n	n	n	n	n
C[C@H]1CN([C@@H](C)CO)C(=O)Cc2cc(NS(=O)(=O)c3ccc(F)cc3)ccc2O[C@H]1CN(C)S(=O)(=O)c1ccc(F)cc1	x	n	x	n	x	x
CCCNC(=O)C[C@H]1CC[C@H]2[C@@H](COc3ccc(NC(=O)NCCC)cc3C(=O)N2C)O1	x	n	x	x	x	x
CC(C)C#Cc1cnc2c(c1)C(=O)N([C@@H](C)CO)C[C@H](C)[C@H](CN(C)C(=O)Nc1ccc(F)cc1)O2	x	x	x	n	x	x
COc1cc(C2C(C#N)=C(N)Oc3cc(O)ccc32)cc(OC)c1OC (stereo not given)	n	x	n	n	n	46.0
CC(=O)Nc1ccc(/C=C/c2nc3ccccc3o2)cc1	n	n	n	n	n	n
O=C(C[C@H]1CC[C@H]2[C@@H](COC[C@@H](O)CN2C(=O)Nc2ccccc2)O1)NCc1ccccc1F	x	n	x	x	x	x
SMILES	Shn3 inh set2	PAX8 inh HTS	EBV LMP1 NFkB	Env fusion inh	NSD2 HMT inh	N-glyco inh
CC(C)NC(=O)N(C)C[C@@H]1Oc2cc(C#CC(C)(C)O)ccc2S(=O)(=O)N([C@@H](C)CO)C[C@H]1C	x	x	x	n	x	x
O=S(=O)(c1ccccc1)N1CCCCN2[C@H](CO)[C@H](c3ccc(-c4ccccc4F)cc3)[C@H]2C1	x	114.0	x	x	x	x
c1ccc(-c2cn3nc(-c4ccccc4)sc3n2)cc1	n	x	n	x	x	n
COc1ccc(/C=C/c2cc(C(=O)O)c3ccccc3n2)cc1	n	n	80	n	n	n
C[C@H](CO)N1C[C@H](C)[C@H](CN(C)Cc2ccc3c(c2)OCO3)Oc2ccc(NC(=O)C3CC3)cc2CC1=O	x	n	x	n	x	x
Cc1ccc(C)c(NC(=O)CN(C)C(=O)c2cccc(S(=O)(=O)N3CCCC3)c2)c1	n	n	n	n	n	n
CC1Sc2ccc(S(=O)(=O)N3CCC(C(=O)Nc4ccc(Cl)cc4)CC3)cc2NC1=O (stereo not given)	89.3	n	n	n	n	n
CN(C)CCOc1ccc2c(c1)C(=O)C(=Cc1ncc([N+](=O)[O-])n1C)C2	n	99	n	n	n	n
C[C@H](CO)N1C[C@H](C)[C@H](CN(C)C(=O)Nc2ccc(F)cc2)Oc2ccc(NC(=O)C3CC3)cc2CC1=O	x	n	x	n	x	x
COc1ccc(-c2cc(C(F)(F)F)nc(S(=O)(=O)CCCC(=O)Nc3cccc(O)c3)n2)cc1OC	n	63	x	n	n	n
CN(C[C@H]1N[C@@H](CO)[C@@H]1c1ccc(-c2cccc(F)c2)cc1)S(C)(=O)=O	x	100	x	x	x	x
CC(=O)N(C)C[C@H]1Oc2cc(C#Cc3ccccc3)ccc2S(=O)(=O)N([C@H](C)CO)C[C@H]1C	x	x	x	n	x	x
Oc1c(C(c2ccc(Cl)cc2)N2CCCC2)cc(Cl)c2cccnc12 (stereo not given)	n	70	n	n	n	n
COc1ccc(N2C(=O)N3[C@H](c4cccc(C)c4)[C@@H]4C(=O)N(Cc5ccccc5)C(=O)[C@@H]4[C@]3(Cc3ccccc3)C2=O)cc1	x	n	x	85.8	x	x
O=C(Nc1cccc(Cl)c1)c1ccc2c(c1)SC1=NS(=O)(=O)CCN12	n	74.5	n	n	n	n
CCOC(=O)c1c(CSc2ccccc2)oc2cc(Br)c(O)c(CN(C)C)c12	n	n	n	126.9	n	n
COc1ccc(C(=O)N2CCN(c3ccc([N+](=O)[O-])c(NCCc4ccc(OC)c(OC)c4)c3)CC2)cc1	n	n	n	77	n	n
CCC(=O)N1CCCCN2[C@@H](CO)[C@H](c3ccc(C#Cc4ccccc4)cc3)[C@@H]2C1	x	n	x	x	x	x
C[C@@H]1CCCCO[C@@H](CN(C)C(=O)Nc2ccc(C(F)(F)F)cc2)[C@H](C)CN([C@H](C)CO)C(=O)c2cc(NS(=O)(=O)c3ccc(F)cc3)ccc2O1	x	88	x	n	x	x
N#C[C@H]1[C@@H](c2ccc(-c3ccccc3F)cc2)[C@H](CO)N1C(=O)Cc1ccccc1	x	n	x	n	x	x
O=C(Nc1cccc(NC(=O)c2cccs2)c1)c1ccc([N+](=O)[O-])o1	n	101	n	n	x	59
O=S(=O)(c1ccccc1)N1CCCCN2[C@H](C1)[C@H](c1ccc(-c3ccccc3F)cc1)[C@@H]2CO	x	n	x	x	x	x
